# Data from PubChem BioAssay (NCATS).
# Where “and” joins values, the source holds several entries; their conditions need not be identical. Equal entries are not always repeated. Results filed as inconclusive are left out. Entries that show only a call come without a potency. Calls of active or inactive are those of the source. Unless noted, calls follow the shape of the full dose curve.
# Legend:
# [1] = molecular target: Bile acid receptor (Homo sapiens) (UniProt Q96RI1); test: qHTS assay for small molecule antagonists of farnesoid X receptor signaling (AID 588526)
# How it was run: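 Beta-lactamase reporter antagonist mode: HEK293T FXR-UAS-bla cells, titrated compound, CDCA stimulation, 16 h 37 C, CCF4 dye 2 h RT. Data normalized to CDCA 50 uM and DMSO; Hill-fit IC50.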
# [2] = molecular target: Glucocorticoid receptor (Homo sapiens) (UniProt P04150); test: qHTS assay for small molecule agonists of glucocorticoid receptor signaling (AID 588532; active = well fitted curve in the direction sought with a large enough effect in the signal ratio, with a control signal flat; the % refers to the signal ratio); details: HeLa MMTV-bla, beta-lactamase ratio, agonist, 18 h; stronger effect = higher value; percent of dexamethasone control, DMSO zero
# How it was run: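 Using MMTV-bla HeLa cells in medium with 1% stripped FBS and 25 mM HEPES, compounds were titrated and incubated overnight-length (18 h). Beta-lactamase cleavage of CCF4 was quantified by dual-emission fluorescence.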
# [3] = qHTS assay for small molecule antagonists of peroxisome proliferator-activated receptor delta signaling (AID 588535; active = well fitted inhibition curve with a large enough effect in the signal ratio, with a control signal flat, not every such curve was filed as active; the % refers to the signal ratio;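 as to max response: cells co-treated with a PPAR-delta agonist as stimulator during compound exposure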); details: HEK293T PPARd-UAS-bla, beta-lactamase FRET ratio, 18 h; 460 nm channel
# How it was run: (§1)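 Antagonist-mode qHTS using GeneBLAzer PPAR-delta-UAS-bla HEK293T cells; compound exposure 18 hrs at 37 C over a titration. Ratiometric CCF4 fluorescence at 460/530 nm; concentration-response points fitted to the Hill equation.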
# [4] = molecular target: Peroxisome proliferator-activated receptor delta (Homo sapiens) (UniProt Q03181); test: as above
# How it was run: as §1
# [5] = molecular target: Peroxisome proliferator-activated receptor gamma (Homo sapiens) (UniProt P37231); test: qHTS assay for small molecule agonists of peroxisome proliferator-activated receptor gamma signaling (AID 588536; active = well fitted curve in the direction sought with a large enough effect in the signal ratio, with a control signal flat, not every such curve was filed as active; the % refers to the signal ratio)
# How it was run: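 Beta-lactamase reporter read-out: CCF4 fluorescence (ex 405, em 460/530 nm) after 2 h at RT. HEK293 GeneBLAzer cells were treated for 16 h at 37 C. Hill fits gave EC50 and efficacy versus 2 uM rosiglitazone (100%) and DMSO (0%).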
# [6] = molecular target: Vitamin D3 receptor (Homo sapiens) (UniProt P11473); test: qHTS assay for small molecule antagonists of vitamin D receptor signaling (AID 588541);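 also: receptor activated by calcitriol during compound treatment; series mostly up to about 77 µM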
# How it was run: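 Antagonist-mode beta-lactamase reporter assay: HEK293T VDR-UAS-bla cells were exposed to titrated compound alongside 1-alpha,25-dihydroxyvitamin D3 at 3 nM final for 16 h. Values were normalized to the 50 nM agonist control and DMSO basal, with IC50 and efficacy from Hill equation fits.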
# [7] = molecular target: Vitamin D3 receptor (Homo sapiens) (UniProt P11473); test: qHTS assay for small molecule agonists of vitamin D receptor signaling (AID 588543)
# How it was run: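 GeneBLAzer VDR-UAS-bla HEK293T cells in 2% charcoal-stripped FBS medium were dosed with compound titrations for 16 h at 37 °C; CCF4 β-lactamase readout (405 nm ex, 460/530 nm em). EC50 and efficacy from Hill fits, normalized to 50 nM calcitriol (100%) and DMSO (0%).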
# [8] = qHTS assay for small molecule agonists of retinoid X receptor alpha signaling (AID 588544); details: HEK293T RXRa-UAS-bla, beta-lactamase reporter, 18 h; 530 nm emission
# [9] = molecular target: Retinoic acid receptor RXR-alpha (Homo sapiens) (UniProt P19793); test: as above
# [10] = molecular target: Thyroid hormone receptor beta (Homo sapiens) (UniProt P10828); test: qHTS assay for small molecule agonists of thyroid hormone receptor beta signaling (AID 588545)
# How it was run: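 Cells (2500/well) were seeded, incubated 4 hrs at 37 C, dosed with a compound series, incubated 18 hrs, loaded with CCF4 dye for 2 hrs at RT, then read for fluorescence. Data were scaled between DMSO (0%) and 10 nM T3 (100%).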
# [11] = qHTS assay for small molecule antagonists of retinoid X receptor alpha signaling (AID 588546; active = well fitted inhibition curve with a large enough effect in the signal ratio, with a control signal flat, not every such curve was filed as active; the % refers to the signal ratio;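 also: cells stimulated with 9-cis-retinoic acid as agonist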); details: HEK293T RXRa-UAS-bla, beta-lactamase ratio, antagonist mode; measured here: W530 green channel, cytotoxicity proxy
# How it was run: (§2)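 Beta-lactamase reporter inhibition, read as CCF4 fluorescence ratio (ex 405, em 460/530 nm) after 2 h at RT. HEK293T UAS-bla cells, 2500/well, were stimulated with 9-cis-RA at 500 or 100 nM final alongside test compound for 18 h at 37 C.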
# [12] = molecular target: Retinoic acid receptor RXR-alpha (Homo sapiens) (UniProt P19793); test: as above; details: HEK293T RXRa-UAS-bla, beta-lactamase ratio, antagonist mode
# How it was run: as §2
# [13] = molecular target: Thyroid hormone receptor beta (Homo sapiens) (UniProt P10828); test: qHTS assay for small molecule antagonists of thyroid hormone receptor beta signaling (AID 588547; active = well fitted inhibition curve with a large enough effect in the signal ratio, with a control signal flat, not every such curve was filed as active; the % refers to the signal ratio;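 also: cells stimulated with 0.4 nM T3 agonist during compound exposure; series mostly up to about 77 µM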); details: TR-UAS-bla HEK293, beta-lactamase ratio, antagonist mode, 18 h
# How it was run: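 Inhibition of T3-driven (0.4nM final) beta-lactamase reporter activity was measured over 0.59 nM to 92 uM compound after 18 h at 37 C. The cells were GripTite HEK293 TR-UAS-bla in charcoal/dextran-stripped serum, with CCF4 ratio read-out and IC50 from Hill fits.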
# [14] = molecular target: Voltage-gated inwardly rectifying potassium channel KCNH2 (Homo sapiens) (UniProt Q12809); test: qHTS Assay for Small Molecule Inhibitors of the Human hERG Channel Activity (AID 588834; active = well fitted inhibition curve with a large enough effect;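 also: lower thallium flux fluorescence means stronger hERG block; nearly all actives have a fitted effect of over 50% in size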; also: potency is read from the fitted curve at half-maximal effect)
# How it was run: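 In hERG-transduced U2OS cells, dye-loaded for 1 hr at room temperature in dark, test compounds incubated 10 min at 37 °C before thallium stimulation. AC50 values derived by Hill modelling of concentration-response.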
# [15] = qHTS assay for small molecule activators of the p53 signaling pathway (AID 651743; active = well fitted activation curve with a large enough effect in the signal ratio, not every such curve was filed as active; the % refers to the signal ratio; also: series mostly up to about 92 µM); details: HCT-116 p53RE-bla, beta-lactamase FRET ratio, 16 h; stronger effect = higher value
# How it was run: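 A beta-lactamase reporter under p53 response element control, stably carried by HCT-116 cells, reported pathway activation. Test compounds were applied for 16 hours at 37 C, and fluorescence was measured 2 hours after adding the B/G FRET substrate.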
# [16] = qHTS assay for small molecule activators of the nuclear factor-kappa B (NF-kB) signaling pathway (AID 651749; active = well fitted activation curve with a large enough effect in the signal ratio; the % refers to the signal ratio; also: series mostly up to about 77 µM); details: NF-kB-bla ME-180 cells, beta-lactamase FRET ratio, 16 h; stronger effect = higher value
# How it was run: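 FRET-based beta-lactamase detection in ME-180 cells reports NF-kB response-element-driven transcription following overnight (16 hr) compound treatment.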
# [17] = molecular target: Glucocorticoid receptor (Homo sapiens) (UniProt P04150); test: qHTS assay for small molecule antagonists of glucocorticoid receptor signaling (AID 588533; active = well fitted inhibition curve with a large enough effect in the signal ratio, with a control signal flat, not every such curve was filed as active; the % refers to the signal ratio;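 also: cells stimulated with 2 nM dexamethasone as agonist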)
# How it was run: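 Antagonist-mode qHTS: compound titrations added to GRE-bla HeLa cells, then dexamethasone 2 nM final; 18 h, 37 C. CCF4 FRET fluorescence normalized to dexamethasone and DMSO; IC50 from Hill fit.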
# [18] = molecular target: Peroxisome proliferator-activated receptor gamma (Homo sapiens) (UniProt P37231); test: qHTS assay for small molecule antagonists of peroxisome proliferator-activated receptor gamma signaling (AID 588537; active = well fitted inhibition curve with a large enough effect in the signal ratio, with a control signal flat, not every such curve was filed as active; the % refers to the signal ratio;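 also: reporter cells co-stimulated with 50 nM rosiglitazone agonist during compound treatment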)
# How it was run: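 Cell-based beta-lactamase assay; GW9662 served as the antagonist control. Stimulation used rosiglitazone, final 50 nM, 16 h, 37 C.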
# [19] = qHTS assay for small molecule agonists of the antioxidant response element (ARE) signaling pathway (AID 651741; active = well fitted activation curve with a large enough effect in the signal ratio; the % refers to the signal ratio; also: potency is read from the fitted curve at half-maximal effect)
# How it was run: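 Agonist activity is measured as ARE-driven beta-lactamase expression in a stable HepG2 reporter line, using 16 h compound treatment at 37 C and a FRET substrate fluorescence readout after 2 h.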
# Peroxisome proliferator-activated receptor delta (Homo sapiens), sequence (Q03181 whole entry, looked up): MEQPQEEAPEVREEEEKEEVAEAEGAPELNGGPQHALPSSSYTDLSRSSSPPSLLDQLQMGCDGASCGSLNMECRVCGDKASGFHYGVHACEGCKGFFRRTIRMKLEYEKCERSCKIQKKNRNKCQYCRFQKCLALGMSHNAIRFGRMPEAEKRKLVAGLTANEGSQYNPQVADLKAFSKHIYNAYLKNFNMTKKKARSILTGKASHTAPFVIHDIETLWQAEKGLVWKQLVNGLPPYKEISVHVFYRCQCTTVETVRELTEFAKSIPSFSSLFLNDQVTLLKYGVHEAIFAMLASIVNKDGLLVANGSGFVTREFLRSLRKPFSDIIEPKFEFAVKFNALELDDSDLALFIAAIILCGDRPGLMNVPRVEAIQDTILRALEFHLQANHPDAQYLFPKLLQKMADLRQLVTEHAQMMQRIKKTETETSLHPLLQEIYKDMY
# Vitamin D3 receptor (Homo sapiens), sequence (P11473 whole entry, looked up): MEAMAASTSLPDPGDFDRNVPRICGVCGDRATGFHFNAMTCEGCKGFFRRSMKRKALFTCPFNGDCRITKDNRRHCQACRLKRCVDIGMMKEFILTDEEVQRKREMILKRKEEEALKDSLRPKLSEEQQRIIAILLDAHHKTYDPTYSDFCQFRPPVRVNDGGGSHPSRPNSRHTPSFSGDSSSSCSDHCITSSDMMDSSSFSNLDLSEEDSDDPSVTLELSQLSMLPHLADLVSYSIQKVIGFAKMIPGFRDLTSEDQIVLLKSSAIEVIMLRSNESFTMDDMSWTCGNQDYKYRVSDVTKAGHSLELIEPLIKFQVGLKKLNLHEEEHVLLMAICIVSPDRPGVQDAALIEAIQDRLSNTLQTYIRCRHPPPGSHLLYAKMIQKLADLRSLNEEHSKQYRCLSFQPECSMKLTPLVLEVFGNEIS
# Thyroid hormone receptor beta (Homo sapiens), sequence (P10828 whole entry, looked up): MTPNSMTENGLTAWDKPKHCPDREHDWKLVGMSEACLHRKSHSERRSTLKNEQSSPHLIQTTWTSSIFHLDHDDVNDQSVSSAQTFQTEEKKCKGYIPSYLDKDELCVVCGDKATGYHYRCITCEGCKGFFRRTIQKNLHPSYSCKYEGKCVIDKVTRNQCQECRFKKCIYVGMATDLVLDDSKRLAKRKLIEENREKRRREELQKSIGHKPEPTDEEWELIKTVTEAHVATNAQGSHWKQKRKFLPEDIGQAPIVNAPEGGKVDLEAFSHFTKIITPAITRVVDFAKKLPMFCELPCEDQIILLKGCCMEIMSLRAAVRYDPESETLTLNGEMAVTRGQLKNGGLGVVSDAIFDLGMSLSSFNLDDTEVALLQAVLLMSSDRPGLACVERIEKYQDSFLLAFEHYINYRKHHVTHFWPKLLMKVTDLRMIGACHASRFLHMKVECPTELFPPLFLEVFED
# Glucocorticoid receptor (Homo sapiens), sequence (P04150 whole entry, looked up): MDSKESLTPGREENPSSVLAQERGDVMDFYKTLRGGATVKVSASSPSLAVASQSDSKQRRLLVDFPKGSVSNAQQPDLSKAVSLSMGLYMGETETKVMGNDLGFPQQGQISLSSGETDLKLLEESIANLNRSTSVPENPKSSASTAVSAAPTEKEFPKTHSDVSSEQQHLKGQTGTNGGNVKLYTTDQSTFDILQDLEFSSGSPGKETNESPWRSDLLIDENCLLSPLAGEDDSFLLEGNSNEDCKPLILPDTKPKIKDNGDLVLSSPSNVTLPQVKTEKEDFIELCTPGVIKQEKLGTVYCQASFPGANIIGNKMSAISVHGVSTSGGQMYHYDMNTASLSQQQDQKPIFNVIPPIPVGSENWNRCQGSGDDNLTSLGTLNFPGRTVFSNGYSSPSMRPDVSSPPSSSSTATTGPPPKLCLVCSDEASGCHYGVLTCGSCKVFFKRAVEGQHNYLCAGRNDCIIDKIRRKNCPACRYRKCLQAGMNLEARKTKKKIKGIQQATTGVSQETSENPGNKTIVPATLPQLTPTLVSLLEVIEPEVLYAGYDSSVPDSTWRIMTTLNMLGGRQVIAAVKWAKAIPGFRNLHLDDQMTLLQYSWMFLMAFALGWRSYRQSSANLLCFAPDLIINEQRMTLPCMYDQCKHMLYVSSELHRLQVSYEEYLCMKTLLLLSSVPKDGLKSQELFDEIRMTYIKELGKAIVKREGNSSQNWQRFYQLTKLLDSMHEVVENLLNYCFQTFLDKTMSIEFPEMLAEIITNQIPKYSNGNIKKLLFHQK
# Voltage-gated inwardly rectifying potassium channel KCNH2 (Homo sapiens), sequence (Q12809 whole entry, looked up): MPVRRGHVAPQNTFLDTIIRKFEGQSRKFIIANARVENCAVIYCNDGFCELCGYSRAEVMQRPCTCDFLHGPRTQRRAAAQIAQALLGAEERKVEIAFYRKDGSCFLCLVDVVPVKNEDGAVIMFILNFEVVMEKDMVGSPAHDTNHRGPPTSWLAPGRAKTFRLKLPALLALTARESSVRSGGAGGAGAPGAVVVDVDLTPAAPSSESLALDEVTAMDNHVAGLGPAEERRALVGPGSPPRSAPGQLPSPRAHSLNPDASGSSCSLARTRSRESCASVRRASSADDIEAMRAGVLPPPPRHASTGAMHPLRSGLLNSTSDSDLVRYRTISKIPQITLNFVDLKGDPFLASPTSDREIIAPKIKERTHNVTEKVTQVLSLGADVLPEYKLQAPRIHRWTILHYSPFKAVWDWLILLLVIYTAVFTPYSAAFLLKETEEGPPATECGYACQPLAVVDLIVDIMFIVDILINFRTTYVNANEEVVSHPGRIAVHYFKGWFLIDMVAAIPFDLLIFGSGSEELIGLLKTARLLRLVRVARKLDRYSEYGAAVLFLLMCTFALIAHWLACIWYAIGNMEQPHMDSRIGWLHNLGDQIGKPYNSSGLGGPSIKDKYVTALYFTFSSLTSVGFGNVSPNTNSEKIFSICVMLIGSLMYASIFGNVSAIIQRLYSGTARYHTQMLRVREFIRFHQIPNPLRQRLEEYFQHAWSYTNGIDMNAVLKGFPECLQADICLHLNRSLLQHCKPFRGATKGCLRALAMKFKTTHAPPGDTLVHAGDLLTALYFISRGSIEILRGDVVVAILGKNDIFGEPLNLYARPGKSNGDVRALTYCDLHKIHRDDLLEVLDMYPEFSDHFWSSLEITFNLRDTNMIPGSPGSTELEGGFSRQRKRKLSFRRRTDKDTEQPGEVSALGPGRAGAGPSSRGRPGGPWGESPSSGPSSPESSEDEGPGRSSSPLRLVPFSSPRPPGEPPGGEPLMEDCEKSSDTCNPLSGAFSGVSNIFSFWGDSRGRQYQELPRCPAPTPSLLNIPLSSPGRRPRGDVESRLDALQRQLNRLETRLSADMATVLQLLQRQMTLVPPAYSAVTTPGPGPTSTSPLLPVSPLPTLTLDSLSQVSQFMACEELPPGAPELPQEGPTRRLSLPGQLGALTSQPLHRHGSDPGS
# Retinoic acid receptor RXR-alpha (Homo sapiens), sequence (P19793 whole entry, looked up): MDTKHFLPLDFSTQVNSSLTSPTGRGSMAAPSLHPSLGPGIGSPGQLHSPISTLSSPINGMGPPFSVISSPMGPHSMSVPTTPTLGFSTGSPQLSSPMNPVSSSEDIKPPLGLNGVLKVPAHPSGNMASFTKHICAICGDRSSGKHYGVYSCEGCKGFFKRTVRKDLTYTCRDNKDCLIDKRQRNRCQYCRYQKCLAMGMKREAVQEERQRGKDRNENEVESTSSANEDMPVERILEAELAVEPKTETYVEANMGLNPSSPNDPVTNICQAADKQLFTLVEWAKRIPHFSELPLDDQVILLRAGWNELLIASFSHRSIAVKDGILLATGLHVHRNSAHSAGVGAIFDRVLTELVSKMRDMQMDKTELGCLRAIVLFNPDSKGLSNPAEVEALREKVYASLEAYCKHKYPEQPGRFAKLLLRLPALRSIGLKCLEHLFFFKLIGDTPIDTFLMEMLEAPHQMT
# Bile acid receptor (Homo sapiens), sequence (Q96RI1 whole entry, looked up): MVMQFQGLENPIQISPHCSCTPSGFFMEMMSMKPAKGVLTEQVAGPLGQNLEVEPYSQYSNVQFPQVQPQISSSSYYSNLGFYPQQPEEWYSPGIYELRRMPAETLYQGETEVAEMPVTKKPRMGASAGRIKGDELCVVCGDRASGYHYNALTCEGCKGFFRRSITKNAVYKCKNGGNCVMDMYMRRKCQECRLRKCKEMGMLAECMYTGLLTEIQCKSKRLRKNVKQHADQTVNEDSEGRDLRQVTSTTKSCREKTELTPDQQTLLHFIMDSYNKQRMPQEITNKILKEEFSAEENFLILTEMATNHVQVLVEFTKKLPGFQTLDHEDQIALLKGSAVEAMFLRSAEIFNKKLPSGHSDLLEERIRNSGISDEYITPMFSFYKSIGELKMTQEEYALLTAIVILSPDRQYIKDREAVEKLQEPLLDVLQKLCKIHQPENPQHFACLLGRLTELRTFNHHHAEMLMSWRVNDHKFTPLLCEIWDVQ
# Peroxisome proliferator-activated receptor gamma (Homo sapiens), sequence (P37231 whole entry, looked up): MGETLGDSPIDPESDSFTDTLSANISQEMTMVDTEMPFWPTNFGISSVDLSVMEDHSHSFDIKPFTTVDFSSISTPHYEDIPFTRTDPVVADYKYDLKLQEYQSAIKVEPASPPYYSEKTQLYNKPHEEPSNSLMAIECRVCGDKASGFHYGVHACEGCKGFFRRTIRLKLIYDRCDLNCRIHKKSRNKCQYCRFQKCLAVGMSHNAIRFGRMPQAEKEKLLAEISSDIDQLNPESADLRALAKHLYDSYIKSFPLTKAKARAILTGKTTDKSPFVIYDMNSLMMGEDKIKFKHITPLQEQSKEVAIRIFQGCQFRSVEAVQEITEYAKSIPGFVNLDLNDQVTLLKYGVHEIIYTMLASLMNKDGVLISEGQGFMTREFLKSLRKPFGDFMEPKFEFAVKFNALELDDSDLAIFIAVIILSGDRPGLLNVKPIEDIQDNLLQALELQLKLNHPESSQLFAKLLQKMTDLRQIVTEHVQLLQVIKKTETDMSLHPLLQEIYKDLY
SMILES,outcome [1],activation [2],max response [3],Potency [4],outcome [5],outcome [6],outcome [7],max response [8],outcome [9],outcome [10],max response [11],max response [12],activity change % (negative = inhibition) [13],Potency [14],activation [15],activation [16],outcome [17],outcome [18],Potency [19]
CC(C)CCOC(=O)/C=C/c1ccccc1,inactive,-0.0444% (inactive),17.3%,inactive,inactive,inactive,inactive,7.69%,inactive,inactive,5.75%,-10.7% (inactive),-18.5% (inactive),22.4 µM (active),1.36% (inactive),-1.28% (inactive),,,
CCCCC=O,inactive,-0.364% (inactive),,,,inactive,inactive,-7.77%,inactive,inactive,-1.56%,-1.19% (inactive),-3.59% (inactive),,,0.166% (inactive),inactive,,
C=CCCCCCC,inactive,7.84% (inactive),,,inactive,inactive,inactive,-14%,inactive,inactive,0.804%,-6.3% (inactive),-3.79% (inactive),inactive,-2.89% (inactive),,inactive,inactive,
O=CNc1ccccc1,inactive,-0.553% (inactive),,,inactive,inactive,inactive,-8.25%,inactive,inactive,2.83%,1.7% (inactive),,inactive,,,inactive,inactive,
CCOCCOCC,inactive,,-23%,inactive,inactive,inactive,inactive,-9.35%,inactive,inactive,-9.02%,1.41% (inactive),12.3% (inactive),inactive,0.0371% (inactive),-0.436% (inactive),inactive,inactive,inactive
Cc1cc(C)cc(N)c1,inactive,,-0.443%,inactive,inactive,inactive,inactive,-7.06%,inactive,inactive,1.47%,9.88% (inactive),-11.7% (inactive),inactive,-1.89% (inactive),0.882% (inactive),inactive,inactive,inactive
Oc1cccc(Nc2ccccc2)c1,inactive,-7.34% (inactive),,,inactive,,,-0.0784%,inactive,inactive,,,,,,0.49% (inactive),inactive,,42.2 µM (active)
CCc1ccccc1O,inactive,,-32.1%,inactive,inactive,inactive,,-12.3%,inactive,inactive,-5.98%,5.77% (inactive),,inactive,,0.236% (inactive),inactive,,
CCC1CO1 (centres undefined),inactive,,-69.5%,inactive,inactive,inactive,inactive,-15.4%,inactive,inactive,-10.7%,-1.32% (inactive),-15.4% (inactive),inactive,-2.66% (inactive),-0.443% (inactive),inactive,inactive,
CC(=O)Nc1ccc(N)cc1,inactive,1.17% (inactive),,,inactive,inactive,,-9.56%,inactive,,6.27%,0.952% (inactive),,inactive,0.791% (inactive),-0.653% (inactive),inactive,,
c1ccc(Oc2ccccc2)cc1,inactive,2.66% (inactive) and -3.4% (inactive),-19.2% and -5.05%,,,inactive,inactive,-5.86% and -5.26%,inactive,inactive,-2.47% and -11.6%,-1.69% (inactive) and -4.15% (inactive),13.9% (inactive) and 3.24% (inactive),inactive,-0.263% (inactive) and 10.2% (inactive),-0.173% (inactive) and -1.25% (inactive),inactive,,
CCC(=O)/C=C/C1C(C)=CCCC1(C)C (centres undefined),inactive,-2.65% (inactive),2.01%,inactive,inactive,inactive,inactive,-9.1%,inactive,inactive,-4%,2.33% (inactive),-4.67% (inactive),,-2.61% (inactive),,,,
O=C(O)c1ccc(CO)o1,inactive,-2.95% (inactive),,,inactive,inactive,inactive,-7.5%,inactive,inactive,-4.49%,-4.1% (inactive),-7.49% (inactive),inactive,-2.63% (inactive),0.608% (inactive),inactive,,
C=C(C)C(=O)OCCCCCCCCCC,inactive,8.77% (inactive),,,inactive,inactive,inactive,-10.3%,inactive,inactive,-7.57%,-3.36% (inactive),12.3% (inactive),,,,inactive,inactive,
Nc1nc2ccccc2[nH]1,inactive,0.673% (inactive),,,inactive,inactive,inactive,,,inactive,-22%,-2.52% (inactive),16% (inactive),inactive,1.82% (inactive),,inactive,inactive,inactive
Nc1c(Cl)cc(Cl)cc1Cl,inactive,,1.78%,inactive,inactive,inactive,inactive,-8.9%,inactive,inactive,1.94%,4.53% (inactive),14.8% (inactive),,-0.29% (inactive),,inactive,inactive,inactive
CC1CCC2CC1C2(C)C (centres undefined),inactive,,,,inactive,,,-0.475%,inactive,inactive,8.6%,9.66% (inactive),12.3% (inactive),inactive,-0.467% (inactive),-0.9% (inactive),inactive,inactive,inactive
